Source: PubChem
TDP1 cell noCPT = qHTS for Inhibitors of human tyrosyl-DNA phosphodiesterase 1 (TDP1): qHTS in cells in absence of CPT | DT40 Tdp1-/- hTDP1 cells, no CPT, ATP luminescence, 48 h | Potency, µM (top dose mostly 46.2 µM), for inactives: at the highest dose activity change, negative = growth inhibition, usual class: inhibitors | 420,000 tested, 15% active | AID 686978, 2013; also: nearly all actives have a fitted effect of over 55% in size
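Chicken DT40 Tdp1-/- cells stably complemented with human TDP1 were seeded at 400 cells/well with DMSO in place of 20 nM camptothecin. After compound pinning, cells grew at least 48 hr at 37 °C; viability read by CellTiter-Glo luminescence.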
TDP1 inh = TDP1 (human) enzyme inhibition; recombinant TDP1, AlphaScreen DNA substrate cleavage; Potency, µM (series often up to 130 µM), for inactives: at the highest dose activity change, negative = inhibition, hits mostly inhibitors; AID 485290; 350,000 tested, 0.28% active; also: nearly all actives have a fitted effect of over 40% in size
Target sequence (Q9NUW8 whole entry, looked up): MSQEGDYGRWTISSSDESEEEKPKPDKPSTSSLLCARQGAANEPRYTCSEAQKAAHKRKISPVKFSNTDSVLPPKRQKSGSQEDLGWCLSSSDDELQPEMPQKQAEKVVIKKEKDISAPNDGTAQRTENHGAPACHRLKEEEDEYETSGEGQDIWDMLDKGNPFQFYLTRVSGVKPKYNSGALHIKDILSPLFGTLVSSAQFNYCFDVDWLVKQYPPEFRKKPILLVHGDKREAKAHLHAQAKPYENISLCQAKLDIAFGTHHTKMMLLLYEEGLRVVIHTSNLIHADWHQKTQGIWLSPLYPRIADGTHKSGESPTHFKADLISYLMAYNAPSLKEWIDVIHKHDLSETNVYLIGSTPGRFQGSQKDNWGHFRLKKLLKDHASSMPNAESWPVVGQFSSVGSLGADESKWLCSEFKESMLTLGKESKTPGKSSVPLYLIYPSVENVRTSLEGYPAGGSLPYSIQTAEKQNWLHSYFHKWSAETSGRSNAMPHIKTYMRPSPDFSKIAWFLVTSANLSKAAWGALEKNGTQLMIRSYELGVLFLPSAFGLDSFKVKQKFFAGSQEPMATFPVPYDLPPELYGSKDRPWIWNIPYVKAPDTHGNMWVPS
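Compounds were preincubated with Tdp1 (1 nM final) for 15 min at room temperature before substrate (15 nM final) started a 5 min reaction; beads (10 ug/ml final) were then added for 10 min before AlphaScreen detection.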
DT40 TDP1 CPT = growth inhibition of DT40 Tdp1-/-;hTDP1 cells with camptothecin (screen for TDP1 inhibitors) | 420,000 tested, 12% active | chicken DT40 Tdp1-/-;hTDP1 cells + 20 nM CPT, ATP luminescence, 48 h | Potency, µM (doses to about 46.2 µM), inactives show at the highest dose activity change, negative = growth inhibition, actives largely listed as inhibitors; also: nearly all actives have a fitted effect of over 55% in size
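Chicken DT40 Tdp1-/- cells complemented with human TDP1, 400 cells/well, exposed to compounds plus 20 nM camptothecin for at least 48 h at 37 C; viability read as ATP content by CellTiter-Glo luminescence.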
RORgamma inh = ROR gamma (mouse) transcription inhibition; 310,000 tested, 5.4% active; AID 2551; P51450; Potency, µM (highest dose often 53.6 µM), for the others: at the highest dose activity change, negative = inhibition, most hits filed as inhibitors; Drosophila S2 Gal4-RORgamma UAS-luciferase reporter, 20 h; also: nearly all actives have a fitted effect of over 60% in size
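In this cell-based reporter format, copper sulfate (700 uM final) drives Gal4–ROR gamma fusion expression from a metallothionein promoter in Drosophila Schneider cells; compounds preincubated 1 hr, reporter read after 20 hr at ambient temperature.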
VP16 counter = Gal4-VP16 reporter inhibition counter-screen. 310,000 tested, 3.5% active. AID 2546. Potency, µM (top dose mostly 53.6 µM), inactives show at the top dose activity, negative = inhibition, most hits filed as inhibitors. Drosophila S2 Gal4-VP16 UAS-luciferase, luminescence, 20 h;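 also: Gal4-VP16 expression switched on by copper sulfate through the metallothionein promoter; nearly all actives have a fitted effect of over 50% in size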
* marks the source's active call; other numbers are inactive results; ? = inconclusive; . = no result given; [ ] = remark or other dose. An excerpt weighted towards active compounds, which were near 19% of everything screened. Calls follow the shape of the dose curve; as a rule, active = well fitted curve in the direction sought with a large enough effect; inconclusive = small, poorly fitted or top-dose-only effect, or another doubt; inactive = no such curve, though single readings can be large; an effect the other way counts as inactive or inconclusive. % is scaled to controls: 0 for no effect and ±100 for the full control effect; potency is read from the fitted curve at half-maximal effect.

SMILES | TDP1 cell noCPT | TDP1 inh | DT40 TDP1 CPT | RORgamma inh | VP16 counter
CC(C)(C)OC(=O)NCc1ccc(CNC(=O)c2[nH]cnc2C(=O)N[C@@H](Cc2ccccc2)C(=O)OCc2ccccc2)cc1 | 23µM* | . | ? | 11µM* | ?
CCOC(=O)C1CC=C(Cl)CC1C(=O)Nc1nccs1 (stereo not given) | -2% | 1% | -13% | 5%[0.365 µM] | .
COc1ccc(S(=O)(=O)N(C)C[C@H]2Oc3ccc(NC(=O)Cn4cnnn4)cc3C(=O)N([C@H](C)CO)C[C@@H]2C)cc1 | -11% | 4% | 13% | . | .
CN(C)c1cccc(C(=O)Nc2nc3ccc(S(=O)(=O)N4CCCC4)cc3s2)c1 | 8.2µM* | 11% | 6.5µM* | . | .
O=C(O)c1ccc(Nc2ccc3nonc3c2[N+](=O)[O-])cc1 | 9% | . | 5% | -15%[1.91 µM] | -5%
Cc1ccc(C)c(CSc2cn(CC(=O)N3CCCCCC3)c3ccccc23)c1 | -8% | 5% | -1% | . | .
CN1C(=O)/C(=N/OC(=O)c2ccccc2)c2ccccc21 | 12µM* | 6% | 7.3µM* | 10% | -6%
COC(=O)c1nn(-c2ccccc2)c(Cl)c1/C=N/O | -6% | 8% | 1% | -6% | -1%[10 µM]
N=c1c2ccccc2nc2n1CCCCCCCCCCC2 | 7.3µM* | . | 5.2µM* | . | .
C=CCNC(=S)N1CCC(C(N)=O)CC1 | -3% | 0% | 12% | -1% | 4%
C[C@@H]1CN([C@H](C)CO)C(=O)c2cc(C#C[C@@H](C)O)cnc2O[C@H]1CN(C)C(=O)c1ccc(F)cc1 | 7% | . | -2% | . | .
CCOC(=O)c1nnc(-c2ccccc2)nc1Oc1ccc(Cl)cc1 | 16µM* | -8% | 21µM* | 20µM* | 10µM*
CCOc1ccc(Nc2nc3cc(S(=O)(=O)N(CC)CC)ccc3o2)cc1 | 7.3µM* | 1% | 5.8µM* | 35% | 0%
CC(C)NC(=O)c1onc(CSc2cccc(Cl)c2)c1C(=O)O | -17% | 3% | -1% | ? | ?
CCC(CC)c1nn2c(=O)cc(COc3ccc(NC(=O)c4ccc(Cl)cc4)cc3)nc2s1 | 3% | 4% | 0% | . | .
O=C(CSc1ncnc2c1cnn2-c1ccccc1)NC1CCCC1 | 23µM* | . | 18µM* | . | .
Cn1c(=O)n(C)c2cc(N3CCOCC3)c(NS(=O)(=O)c3cccc(C#N)c3)cc21 | ? | 14% | 18µM* | . | .
COc1ccccc1C(=O)Nc1c(C)cc(Br)cc1C | ? | 5% | ? | 2% | 9%
COc1ccc(/C=C/C(=O)ONC2=NCCCCC2)cc1OC | ? | 3% | 23µM* | 11µM* | -24%
O=C(O)c1ccccc1C(=O)N1CCN(c2ncccn2)CC1 | -13% | . | -12% | 12% | 5%
C[C@H]1CN([C@@H](C)CO)S(=O)(=O)c2ccc(Br)cc2O[C@H]1CN(C)Cc1ccccc1F | 23µM* | . | 16µM* | . | .
COc1ccc(N(C)C(=O)c2cc3c(Cl)nc4ccccc4c3s2)cc1 | 21µM* | 6% | ? | ? | 3%
CC(C)(C)OC(=O)NCCc1onc(-c2ccccc2F)c1C(=O)O | 4% | . | -18% | . | .
COc1cccc(/C=N/Nc2nc(C)cc(=O)[nH]2)c1OC | -4% | . | -4% | -3% | -5%
O=[N+]([O-])c1ccc(C=C2c3ccccc3-c3ccccc32)cc1 | 18µM* | . | -24% | . | .
